Assay results reported in PubChem BioAssay (NCI).
About 79,000 compounds went through this panel and 15% of them were active in at least one assay; those are over-represented in the sample as a whole. Unmarked numbers belong to inactive results. Calls of active or inactive are those of the source. Cut-off read from the data, not from the text of the source: active = growth inhibition above about 70%; inactive = the rest.

Assays:
[1] = NCI Yeast Anticancer Drug Screen. Data for the rad50 strain (AID 155);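 note: 0% = growth of vehicle-only cultures of the same strain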; conditions: S. cerevisiae rad50 strain growth inhibition; at 50.0 µM; stronger effect = higher value
How it was run: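 Yeast carrying a defined DNA repair defect were exposed to test compounds, and growth was compared with vehicle-treated controls to give percent inhibition.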

[2] = NCI Yeast Anticancer Drug Screen. Data for the mec2-1 strain (AID 157); conditions: S. cerevisiae mec2-1 strain, at 50.0 µM, stronger effect = higher value
How it was run: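 Mutant yeast (mec2-1) grown with compound; growth inhibition relative to vehicle control reported.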

[3] = NCI Yeast Anticancer Drug Screen. Data for the cln2 rad14 strain (AID 165);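 note: 0% = growth equal to vehicle treated cultures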; conditions: S. cerevisiae cln2 rad14 strain, at 50.0 µM, stronger effect = higher value
How it was run: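 Readout is yeast growth inhibition versus vehicle-treated controls, using a strain with cln2 and rad14 alterations exposed to compound.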

[4] = NCI Yeast Anticancer Drug Screen. Data for the bub3 strain (AID 167); conditions: S. cerevisiae bub3 mutant strain, at 50.0 µM, stronger effect = higher value
How it was run: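 Compounds were applied to a genetically altered yeast strain carrying a cell-cycle control defect. Growth inhibition was scored against vehicle-treated controls.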

[5] = NCI Yeast Anticancer Drug Screen. Data for the mlh1 rad18 strain (AID 175); conditions: S. cerevisiae mlh1 rad18 strain growth inhibition; at 50.0 µM; stronger effect = higher value
How it was run: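 Genetically defined yeast (DNA repair-deficient) exposed to compounds; growth inhibition determined relative to vehicle.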

[6] = NCI Yeast Anticancer Drug Screen. Data for the sgs1 mgt1 strain (AID 161);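 note: 0% = growth of cultures given vehicle only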; conditions: S. cerevisiae sgs1 mgt1 strain, at 50.0 µM, stronger effect = higher value
How it was run: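 Growth of a repair-deficient yeast mutant was monitored after compound treatment and expressed as inhibition relative to vehicle-treated cultures.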

SMILES	growth inhibition [1]	growth inhibition [2]	growth inhibition [3]	growth inhibition [4]	growth inhibition [5]	growth inhibition [6]
O=S(=O)(c1ccccc1)c1cccc2c1NCCC2	34.9%	-1.75%	8.4%	62.3%	43.6%	
Cc1ccc(N=CN(C)C)c(Cl)c1	-4.5%	0.8%	-16.8%	-7.4%	-23.1%	
COc1ccc2c(c1)CCN1CCCc3ccc(OC)cc3C21 (stereo not given)	18.9%	30.3%		31.4%	46.7%	24.6%
O=C(O)c1c(Br)c(Br)c(Br)c(Br)c1C(=O)Nc1ccc(Cl)cc1C(F)(F)F	1.35%	10.1%	-6.55%	0.3%	13.3%	
O=[N+]([O-])c1ccc(CCn2cnc3c(N(CCO)CCO)ncnc32)cc1	-7.85%	-0.9%	-54.3%	6.95%	-14.3%	
CN(c1cn(C2CC[C@@H](CO)O2)c(=O)[nH]c1=O)C1CCCCC1 (stereo not given in full)	-35.8%	-13.4%	-6%	5.35%	-41.5%	
OC(C(=S)N1CCCC1)(c1ccccc1)c1ccccc1	10.8%	17.3%	8.45%	9.6%	-0.6%	
COc1ccc(NC(=O)Nc2cc(C(F)(F)F)ccc2Cl)cc1	14.6%	16.6%	-26.1%	2.5%	-9.65%	
O=[N+]([O-])c1ccc(OC2CC3C4C=CC3C2C4)c([N+](=O)[O-])c1 (stereo not given)	-27.9%	-17.1%	20.8%	-9.6%	-24.6%	
C=CC1(C)C(C)=C(C)C(C)=C1C	11.1%	-4.2%	18%	-2%	9.4%	
CCN(CC)CCOB(c1cccc2ccccc12)c1cccc2ccccc12	39.6%	24.4%	26.8%	-3.4%	43.8%	
Nc1c(OS(=O)(=O)c2ccccc2)cccc1OS(=O)(=O)c1ccccc1	20.8%	-2.45%	20.7%	39.7%	37.1%	
NC(=O)C1CC2CC(Cl)C1C2 (stereo not given)	-0.5%	-0.1%	-45%	9.65%	-22.1%	
O=c1[nH]c(C(F)(F)F)c(CCc2ccccc2)c(=O)[nH]1	3.5%	20.1%	-3.8%	36.3%	29.8%	
O=S(=O)(O)CC(NCc1ccccc1)c1ccccc1 (stereo not given)	-28.9%	-0.45%	-36.9%	13.8%	-5%	
Cc1ccc(C(=O)c2ccccc2C(=O)O)cc1C(=O)O	8.9%	11.1%		10.2%	-7.05%	1.15%
Cc1ccc(NC(=O)CCC(=O)C2CC(=O)CCC2=O)cc1C (stereo not given)	-22.6%	-14.8%	5.75%	6.4%	-9.9%	
CC1(C)S[C@H](c2ccccc2C(=O)O)N[C@@H]1CC(=O)O	-35.3%	-6.9%	-21.7%	-26.5%	-31.4%	
NS(=O)(=O)c1cccc(C(F)(F)F)c1	-7.95%	-37.9%	-21.7%	-16.4%	-7.2%	
CN(C)c1ccc(/C=C/c2nc3ccc(Cl)cc3[nH]2)cc1	-5.55%	0.1%	5.75%	-8.2%	-14.1%	

SMILES	growth inhibition [1]	growth inhibition [2]	growth inhibition [3]	growth inhibition [4]	growth inhibition [5]	growth inhibition [6]
O=C(CCC(O)c1ccccc1)c1ccccc1 (stereo not given)	-13.6%	-12.3%	-10.9%	0%	2.35%	
NCCN=C(N)C(N)=NCCN	19.1%	5.3%	-54.5%	7.45%	8.1%	
Cc1cnc2c(C)ccc([N+](=O)[O-])c2c1NCCCN(C)C	34.2%	13.8%	2.45%	16.9%	52%	
CCOC(=O)N1CCN(Cc2cc(=O)n3ccc(C)cc3n2)CC1	21.8%	2.8%	12.5%	17.4%	22.1%	
Cc1ccc(CCCC(=O)O)c2ccc3ccccc3c12	4.15%	2.4%	-9.4%	4.3%	3.55%	
CC1(C)C=C(O)C=C(O)C1	14.2%	2.8%	-2.25%	6.55%	2.5%	
O=C(Oc1c(Cl)cc([N+](=O)[O-])cc1[N+](=O)[O-])Sc1ccccc1	99.4% (active)	99.7% (active)	99.2% (active)	99.5% (active)	99.5% (active)	
CC(C)(C)c1ccc(OC(=S)Nc2ccccc2)cc1	-32.8%	-6.25%	-17.2%	-13.6%	2.5%	
Cc1ccc(N2[C@H]3CCCN3c3ccc(C)cc3[C@@H]2C(F)(F)F)cc1	16.3%	0.8%	-2.25%	-15.5%	2%	
N#CCC(=O)N/N=C(\C(=O)Nc1ccc(Cl)c(Cl)c1)C1CN(c2ccccc2)N=C1N (stereo not given)	24.4%	6.9%	-44.4%	0.45%	-8.4%	
Cc1cc2[nH]c3c(C#N)c4c(c(=O)n3c2cc1C)CCCC4	10.1%	18.5%	2.75%	-5.85%	-22.1%	
Cc1cc(C)cc(N)c1	1.7%	-29.9%	-8.85%	-5.25%	-10%	
CCOC(=O)CC(=O)c1sc(SC)c(C#N)c1N	-8%	-9.6%	-2%	1.6%	1.6%	
CCOc1ccc2nc(N=NC(C(C)=O)C(C)=O)sc2c1	26.9%	9.8%	14.1%	5.55%	15.9%	
O/C=C(\Cl)CCl	17.2%	-7.15%	11.9%	5.1%	16.2%	
COC1(C)C=NCC(C)(C)NC(=O)C(C)(OC)C=NCC(C)(C)NC1=O (stereo not given)	-12.4%	-27.6%	-16.4%	-21.6%	-26.5%	
Cc1cc(C)nc(N)n1	0.25%	0.35%	-42.9%	-1.9%	10.1%	
CCCCCCCCCCCCCCCCC/C(CC)=N/Nc1ccc([N+](=O)[O-])cc1[N+](=O)[O-]	-16.9%	3.9%	-38.8%	-3.2%	-9.1%	
OCC(O)c1ccccn1 (stereo not given)	5.5%	-18.8%	-1.45%	2.55%	6.2%	
c1cc(OCCOc2cccc3ocnc23)c2ncoc2c1	-12.8%	-15.6%	-14.8%	-18.4%	0.65%	
